Measurements as given in PubChem BioAssay (Tox21).
Results filed as inconclusive are left out. Where a call stands in place of a potency, no number is given. Calls of active or inactive are those of the source. Unless noted, calls follow the shape of the dose curve; as a rule, active = well fitted curve in the direction sought with a large enough effect in the repeat runs; inconclusive = weak or mixed curves; inactive = no such curve, though single readings can be large; an effect the other way counts as inactive or inconclusive.

Tests used:
[1] = qHTS assay to identify small molecule antagonists of the glucocorticoid receptor (GR) signaling pathway - cell viability counter screen (AID 720693); also: nearly all actives have a fitted effect of over 55% in size
[2] = qHTS assay for identifying genotoxic compounds that show differential cytotoxicity against isogenic chicken DT40 cell lines with known DNA damage response pathways - wild type cell line (AID 743012); also: nearly all actives have a fitted effect of over 60% in size
Procedure, shortened: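 CellTiter-Glo luminescence readout of viability in wild type DT40 cells after 40 h compound exposure at 37 C/5% CO2; 300 cells/well; reagent incubated 30 min at room temperature before reading.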

[3] = qHTS assay for identifying genotoxic compounds that show differential cytotoxicity against isogenic chicken DT40 cell lines with known DNA damage response pathways - Rad54/Ku70 mutant cell line (AID 743015); also: nearly all actives have a fitted effect of over 60% in size
[4] = qHTS assay to identify small molecule antagonists of the androgen receptor (AR) signaling pathway - cell viability counter screen (AID 743033; also: nearly all actives have a fitted effect of over 45% in size)
[5] = qHTS assay to identify small molecule antagonists of the androgen receptor (AR) signaling pathway using the MDA cell line - cell viability counter screen (AID 743041; also: nearly all actives have a fitted effect of over 45% in size)
Procedure, shortened: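 Cytotoxicity counter screen: MDA-kb2 AR-luc cells, compound + R1881, 16 h, 37C, 0% CO2; CellTiter-Fluor added at 15.5 h, fluorescence read after 30 min.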

[6] = qHTS assay to identify small molecule antagonists of the thyroid receptor (TR) signaling pathway - cell viability counter screen (AID 743064); also: nearly all actives have a fitted effect of over 50% in size
Procedure, shortened: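 In rat pituitary GH3.TRE-Luc reporter cells co-exposed to compound and 1 nM T3 for 23.5 h, cytotoxicity was assessed with CellTiter-Fluor in the same wells, read by fluorescence.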

[7] = qHTS assay to identify small molecule antagonists of the thyroid receptor (TR) signaling pathway (AID 743065); also: series mostly up to about 70 µM; nearly all actives have a fitted effect of over 55% in size
Procedure, shortened: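 GH3.TRE-Luc rat pituitary cells (two TREs driving luciferase) were dosed with compound, then stimulated with 1 nM T3 (final) for 23.5 h at 37 C. ONE-Glo luminescence was the read-out, with CellTiter-Fluor fluorescence as the cytotoxicity counter-screen.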

[8] = system: thyroid hormone receptor (rat, GH3 cells); assay: qHTS assay to identify small molecule agonists of the thyroid receptor (TR) signaling pathway (AID 743066; calls by dose curve; also: potency is read from the fitted curve at half-maximal effect)
[9] = biological target: Estrogen receptor (Homo sapiens) (UniProt P03372); assay: qHTS assay to identify small molecule antagonists of the estrogen receptor alpha (ER-alpha) signaling pathway (AID 743069; active = well fitted curve in the direction sought with a large enough effect in the signal ratio in the repeat runs, not every such curve was filed as active; the % refers to the signal ratio)
Sequence of Estrogen receptor (Homo sapiens) (P03372 whole entry, looked up): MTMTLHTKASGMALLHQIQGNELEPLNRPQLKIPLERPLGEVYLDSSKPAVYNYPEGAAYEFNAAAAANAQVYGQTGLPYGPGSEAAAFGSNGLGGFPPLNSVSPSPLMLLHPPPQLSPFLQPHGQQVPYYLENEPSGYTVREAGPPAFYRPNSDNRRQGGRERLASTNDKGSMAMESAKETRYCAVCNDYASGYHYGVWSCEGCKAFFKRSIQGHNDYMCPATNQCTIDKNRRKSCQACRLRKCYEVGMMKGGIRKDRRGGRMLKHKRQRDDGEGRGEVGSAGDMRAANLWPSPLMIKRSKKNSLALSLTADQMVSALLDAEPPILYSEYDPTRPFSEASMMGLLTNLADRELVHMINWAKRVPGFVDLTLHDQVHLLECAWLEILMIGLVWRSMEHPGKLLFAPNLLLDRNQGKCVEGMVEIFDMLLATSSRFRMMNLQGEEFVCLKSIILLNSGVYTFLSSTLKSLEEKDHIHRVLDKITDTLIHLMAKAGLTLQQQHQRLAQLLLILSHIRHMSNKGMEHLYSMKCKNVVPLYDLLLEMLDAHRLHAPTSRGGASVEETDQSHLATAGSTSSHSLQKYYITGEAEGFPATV
Procedure, shortened: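 Beta-lactamase FRET fluorescence is read after 2 hr at room temperature with LiveBLAzer B/G substrate. Before that, ER-alpha-bla HEK293 cells sit 4 hr after plating, then receive compound plus 17beta-estradiol and incubate 18 hr at 37C.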

[10] = qHTS assay to identify small molecule antagonists of the estrogen receptor alpha (ER-alpha) signaling pathway - cell viability counter screen (AID 743074; calls by dose curve;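 also: HEK293 cells carrying ER-alpha-UAS-bla reporter stimulated with 17beta-estradiol; nearly all actives have a fitted effect of over 45% in size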)
[11] = biological target: Estrogen receptor (Homo sapiens) (UniProt P03372); assay: qHTS assay to identify small molecule agonists of the estrogen receptor alpha (ER-alpha) signaling pathway (AID 743075; calls by dose curve;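 also: HEK293 GripTite cells with ER-alpha and UAS-driven beta-lactamase reporter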)
[12] = biological target: Estrogen receptor (Homo sapiens) (UniProt P03372); assay: qHTS assay to identify small molecule agonists of the estrogen receptor alpha (ER-alpha) signaling pathway using the BG1 cell line (AID 743079); also: nearly all actives have a fitted effect of over 20% in size; also: potency is read from the fitted curve at half-maximal effect
[13] = qHTS assay to identify small molecule antagonists of the estrogen receptor alpha (ER-alpha) signaling pathway using the BG1 cell line (AID 743080; calls by dose curve;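 also: BG1 cells stimulated with 17beta-estradiol alongside compound; series mostly up to about 70 µM; nearly all actives have a fitted effect of over 25% in size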)
Procedure, shortened: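 Readout is ONE-Glo luminescence, taken 30 min at room temperature after reagent addition, preceded by a CellTiter-Fluor viability read; BG1-Luc-4E2 cells had received compound and 17beta-estradiol for 21.5 h at 37 C.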

[14] = qHTS assay to identify small molecule antagonists of the estrogen receptor alpha (ER-alpha) signaling pathway using the BG1 cell line - cell viability counter screen (AID 743081);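 also: compound given together with 17beta-estradiol as the ER stimulus; series mostly up to about 70 µM; nearly all actives have a fitted effect of over 45% in size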
Aromatase (Homo sapiens) = Aromatase (Homo sapiens) (UniProt P11511); assay: qHTS assay to identify aromatase inhibitors (AID 743083); also: series mostly up to about 70 µM; nearly all actives have a fitted effect of over 55% in size
Sequence of Aromatase (Homo sapiens) (P11511 whole entry, looked up): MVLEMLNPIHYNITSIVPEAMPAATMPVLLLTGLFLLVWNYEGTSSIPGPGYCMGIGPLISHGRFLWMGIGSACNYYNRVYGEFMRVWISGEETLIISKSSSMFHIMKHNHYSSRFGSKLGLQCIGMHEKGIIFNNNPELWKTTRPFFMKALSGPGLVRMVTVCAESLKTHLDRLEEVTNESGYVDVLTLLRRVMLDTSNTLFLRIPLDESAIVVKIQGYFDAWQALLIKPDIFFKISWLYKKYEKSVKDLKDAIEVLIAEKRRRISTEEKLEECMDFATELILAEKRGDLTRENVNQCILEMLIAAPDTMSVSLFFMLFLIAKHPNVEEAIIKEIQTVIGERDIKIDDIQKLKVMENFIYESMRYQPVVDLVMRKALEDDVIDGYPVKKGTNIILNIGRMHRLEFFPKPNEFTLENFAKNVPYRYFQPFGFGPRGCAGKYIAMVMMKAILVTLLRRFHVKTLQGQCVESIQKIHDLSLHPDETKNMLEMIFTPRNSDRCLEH

[15] = qHTS assay to identify aromatase inhibitors - cell viability counter screen (AID 743084);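 also: cells stimulated with testosterone during compound exposure; nearly all actives have a fitted effect of over 55% in size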
[16] = qHTS assay for identifying genotoxic compounds that show differential cytotoxicity against isogenic chicken DT40 cell lines with known DNA damage response pathways - Rev3 mutant cell line (AID 743014); also: nearly all actives have a fitted effect of over 55% in size
[17] = biological target: Androgen receptor (Homo sapiens) (UniProt P10275); assay: qHTS assay to identify small molecule antagonists of the androgen receptor (AR) signaling pathway (AID 743035; active = well fitted inhibition curve with a large enough effect in the signal ratio in the repeat runs, not every such curve was filed as active; the % refers to the signal ratio)
Sequence of Androgen receptor (Homo sapiens) (P10275 whole entry, looked up): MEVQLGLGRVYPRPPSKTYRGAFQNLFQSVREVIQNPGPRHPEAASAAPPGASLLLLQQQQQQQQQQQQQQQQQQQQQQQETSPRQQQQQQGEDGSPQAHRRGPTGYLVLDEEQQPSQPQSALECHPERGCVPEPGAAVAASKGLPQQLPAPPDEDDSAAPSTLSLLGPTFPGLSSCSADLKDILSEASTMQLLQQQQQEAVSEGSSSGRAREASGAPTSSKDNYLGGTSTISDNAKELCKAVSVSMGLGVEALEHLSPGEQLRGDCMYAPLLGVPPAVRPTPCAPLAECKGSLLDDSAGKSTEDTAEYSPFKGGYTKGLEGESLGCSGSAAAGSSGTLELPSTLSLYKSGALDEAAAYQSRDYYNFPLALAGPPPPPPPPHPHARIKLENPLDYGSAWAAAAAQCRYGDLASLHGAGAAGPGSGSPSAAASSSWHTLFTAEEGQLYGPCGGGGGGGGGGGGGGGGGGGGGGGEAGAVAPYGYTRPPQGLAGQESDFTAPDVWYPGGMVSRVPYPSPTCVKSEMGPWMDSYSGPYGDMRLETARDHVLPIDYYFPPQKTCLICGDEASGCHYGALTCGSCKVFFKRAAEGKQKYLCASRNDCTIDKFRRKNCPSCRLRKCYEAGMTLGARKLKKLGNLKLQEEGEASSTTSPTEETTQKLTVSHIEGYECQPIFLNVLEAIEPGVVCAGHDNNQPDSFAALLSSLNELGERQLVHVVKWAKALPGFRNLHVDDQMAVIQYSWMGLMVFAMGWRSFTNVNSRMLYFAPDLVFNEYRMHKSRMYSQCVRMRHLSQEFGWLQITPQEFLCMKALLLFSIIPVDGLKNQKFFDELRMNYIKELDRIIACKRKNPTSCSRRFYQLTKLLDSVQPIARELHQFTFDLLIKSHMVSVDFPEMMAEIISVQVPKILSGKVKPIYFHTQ
Procedure, shortened: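 AR-bla HEK293 reporter cells; 4 h settle at 37C/5% CO2; compound + R1881 agonist, 16 h at 37C; LiveBLAzer B/G FRET substrate 2 h RT; fluorescence intensity read. qHTS format.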

[18] = biological target: Androgen receptor (Homo sapiens) (UniProt P10275); assay: qHTS assay to identify small molecule agonists of the androgen receptor (AR) signaling pathway (AID 743036; active = well fitted activation curve with a large enough effect in the signal ratio in the repeat runs, with a control signal flat, not every such curve was filed as active; the % refers to the signal ratio)
Procedure, shortened: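 Cell-based FRET reporter assay: HEK293 line with a UAS-beta-lactamase construct, compounds added in DMSO, 16 h exposure at 37C, then 2 h substrate step at room temperature and fluorescence intensity read.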

[19] = biological target: Androgen receptor (Homo sapiens) (UniProt P10275); assay: qHTS assay to identify small molecule antagonists of the androgen receptor (AR) signaling pathway using the MDA cell line (AID 743042; also: nearly all actives have a fitted effect of over 55% in size)
Procedure, shortened: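 MDA-kb2 breast carcinoma cells carrying MMTV-luciferase (AR/GR responsive) were co-treated with compounds and the agonist R1881 for 16 h at 37C. Inhibition read as ONE-Glo luminescence; CellTiter-Fluor fluorescence measured in parallel for cytotoxicity.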

## CO[Si](CCCS)(OC)OC
[1]
  Potency: inactive
[2]
  Potency: inactive
[3]
  Potency: inactive
[4]
  outcome: inactive
[5]
  outcome: inactive
[6]
  Potency: inactive
[7]
  Potency: inactive
[8]
  Potency: inactive
[9]
  Potency: inactive
[10]
  Potency: inactive
[11]
  Potency: inactive
[12]
  Potency: inactive
[13]
  outcome: inactive
[14]
  outcome: inactive
Aromatase (Homo sapiens)
  outcome: inactive
[15]
  Potency: inactive

## CCCCC(CC)COC(=O)c1ccccc1 (centres undefined)
[1]
  Potency: inactive
[2]
  Potency: inactive
[4]
  outcome: inactive
[5]
  outcome: inactive
[6]
  Potency: inactive
[7]
  Potency: inactive
[8]
  Potency: inactive
[9]
  Potency: inactive
[10]
  Potency: inactive
[11]
  Potency: inactive
[12]
  Potency: inactive
[13]
  outcome: inactive
[14]
  outcome: inactive
Aromatase (Homo sapiens)
  outcome: inactive
[15]
  Potency: inactive

## CCCOC(=O)CCCCC(=O)OCCC
[1]
  Potency: inactive
[2]
  Potency: inactive
[3]
  Potency: inactive
[4]
  outcome: inactive
[5]
  outcome: inactive
[6]
  Potency: inactive
[7]
  Potency: inactive
[8]
  Potency: inactive
[9]
  Potency: inactive
[10]
  Potency: inactive
[11]
  Potency: inactive
[12]
  Potency: inactive
Aromatase (Homo sapiens)
  outcome: inactive
[15]
  Potency: inactive

## O=C1c2ccccc2-c2ccccc21
[1]
  Potency: inactive
[16]
  Potency: inactive
[3]
  Potency: inactive
[4]
  outcome: inactive
[17]
  Potency: inactive
[18]
  outcome: inactive
[5]
  outcome: inactive
[19]
  outcome: inactive
[6]
  Potency: inactive
[7]
  Potency: inactive
[8]
  Potency: inactive
[10]
  Potency: inactive
[14]
  outcome: inactive
Aromatase (Homo sapiens)
  outcome: inactive
[15]
  Potency: inactive

## C[C@H](CCC(=O)NCC(=O)O)[C@H]1CC[C@H]2[C@@H]3[C@H](O)C[C@@H]4C[C@H](O)CC[C@]4(C)[C@H]3C[C@H](O)[C@]12C
[1]
  Potency: inactive
[2]
  Potency: inactive
[3]
  Potency: inactive
[4]
  outcome: inactive
[5]
  outcome: inactive
[7]
  Potency: inactive
[8]
  Potency: 74.8 µM (active)
[10]
  Potency: inactive
[14]
  outcome: inactive
Aromatase (Homo sapiens)
  outcome: inactive
[15]
  Potency: inactive

## CCCCOC(=O)[C@@H](C)Oc1ccc(Oc2ccc(C(F)(F)F)cn2)cc1
[1]
  Potency: inactive
[2]
  Potency: inactive
[3]
  Potency: inactive
[4]
  outcome: inactive
[5]
  outcome: inactive
[6]
  Potency: inactive
[7]
  Potency: inactive
[8]
  Potency: inactive
[10]
  Potency: inactive
[11]
  Potency: inactive
[12]
  Potency: 61.5 µM (active)
[13]
  outcome: inactive
[14]
  outcome: inactive
[15]
  Potency: inactive

## C=CCOCC(CO)(COCC=C)COCC=C
[1]
  Potency: inactive
[16]
  Potency: inactive
[3]
  Potency: inactive
[4]
  outcome: inactive
[5]
  outcome: inactive
[6]
  Potency: inactive
[7]
  Potency: inactive
[8]
  Potency: inactive
[9]
  Potency: inactive
[11]
  Potency: inactive
[12]
  Potency: inactive
[13]
  outcome: inactive
[14]
  outcome: inactive
Aromatase (Homo sapiens)
  outcome: inactive
[15]
  Potency: inactive

## CCN(CCC#N)c1ccccc1
[1]
  Potency: inactive
[16]
  Potency: inactive
[3]
  Potency: inactive
[4]
  outcome: inactive
[5]
  outcome: inactive
[6]
  Potency: inactive
[7]
  Potency: inactive
[8]
  Potency: inactive
[9]
  Potency: inactive
[10]
  Potency: inactive
[11]
  Potency: inactive
[12]
  Potency: inactive
[14]
  outcome: inactive
Aromatase (Homo sapiens)
  outcome: inactive
[15]
  Potency: inactive

## O=C(Oc1ccccc1C(=O)O)c1ccccc1O
[1]
  Potency: inactive
[3]
  Potency: inactive
[4]
  outcome: inactive
[5]
  outcome: inactive
[6]
  Potency: inactive
[7]
  Potency: inactive
[8]
  Potency: inactive
[9]
  Potency: inactive
[10]
  Potency: inactive
[11]
  Potency: inactive
[12]
  Potency: 26.6 µM (active)
[13]
  outcome: inactive
[14]
  outcome: inactive
Aromatase (Homo sapiens)
  outcome: inactive
[15]
  Potency: inactive

## NC(=O)NC(=O)Cc1ccccc1
[1]
  Potency: inactive
[16]
  Potency: inactive
[5]
  outcome: inactive
[6]
  Potency: inactive
[7]
  Potency: inactive
[8]
  Potency: inactive
[9]
  Potency: inactive
[10]
  Potency: inactive
[11]
  Potency: inactive
[12]
  Potency: 33.5 µM (active)
[13]
  outcome: inactive
[14]
  outcome: inactive
Aromatase (Homo sapiens)
  outcome: inactive
[15]
  Potency: inactive
